Reference: PubChem BioAssay (NCI)
This is part of a sample that, as a whole, favours compounds with a hit. Of some 83,000 tested, about 20% had one in any assay.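 Plates (96-well) were seeded with cells, treated with compound at one concentration, and incubated for 48 hours before percent growth was determined.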 Activity calls are given as the source filed them. Rule for the calls: active = growth percent below 10; inactive = the rest.

What was measured:
Test in all cases: NCI-60 one-dose screen, 48 h (100 = growth as untreated, 0 = no growth, -100 = all killed)
Conditions in all cases: 10 µM unless noted
DU-145 prostate = tested on: DU-145 prostate
K-562 leukemia = tested on: K-562 leukemia
MALME-3M melanoma = tested on: MALME-3M melanoma
MDA-MB-231 breast = tested on: MDA-MB-231 breast
SF-268 CNS = tested on: SF-268 CNS
SF-295 CNS = tested on: SF-295 CNS
SF-539 CNS = tested on: SF-539 CNS
M14 melanoma = tested on: M14 melanoma
HCT-15 colon = tested on: HCT-15 colon
HT29 colon = tested on: HT29 colon
SNB-75 CNS = tested on: SNB-75 CNS
SNB-19 CNS = tested on: SNB-19 CNS
U251 CNS = tested on: U251 CNS
PC-3 prostate = tested on: PC-3 prostate
SK-MEL-5 melanoma = tested on: SK-MEL-5 melanoma
UACC-62 melanoma = tested on: UACC-62 melanoma
LOX IMVI melanoma = tested on: LOX IMVI melanoma
SK-MEL-28 melanoma = tested on: SK-MEL-28 melanoma
RXF 393 renal = tested on: RXF 393 renal

Measured: growth

COc1c(C(NC(=O)c2ccccc2)c2sccc2C)cc(Cl)c2cccnc12 (stereo not given)
inactive: DU-145 prostate 108% | K-562 leukemia 105% | MALME-3M melanoma 108% | MDA-MB-231 breast 88.4% | SF-268 CNS 100% | SF-295 CNS 103% | SF-539 CNS 106% | M14 melanoma 103% | HCT-15 colon 101% | HT29 colon 94.1% | SNB-75 CNS 88.4% | SNB-19 CNS 118% | U251 CNS 88.6% | PC-3 prostate 83.2% | SK-MEL-5 melanoma 98.4% | UACC-62 melanoma 93% | LOX IMVI melanoma 98.1% | SK-MEL-28 melanoma 114%

CC(C)C1CCC(C)C(C2(C#N)C(N)=NC(N)=C2C#N)C1=O (stereo not given)
inactive: DU-145 prostate 102% | K-562 leukemia 98.7% | MALME-3M melanoma 92.3% | MDA-MB-231 breast 95.8% | SF-268 CNS 97.3% | SF-295 CNS 103% | SF-539 CNS 97.7% | M14 melanoma 96.1% | HCT-15 colon 101% | HT29 colon 96.2% | SNB-75 CNS 84% | SNB-19 CNS 101% | U251 CNS 99.7% | PC-3 prostate 86% | SK-MEL-5 melanoma 101% | UACC-62 melanoma 102% | LOX IMVI melanoma 92.5% | SK-MEL-28 melanoma 107%

COc1cc2c(cc1OCCCCCN1CCN(c3ncnc4ccccc34)CC1)N=CC1CCCN1C2=O (stereo not given)
inactive: SNB-19 CNS 12.6%
active: DU-145 prostate -20.8% | K-562 leukemia 5.44% | MALME-3M melanoma -59% | MDA-MB-231 breast -26.6% | SF-268 CNS -0.231% | SF-295 CNS -39.7% | SF-539 CNS -77.3% | M14 melanoma -66.9% | HCT-15 colon 0.198% | HT29 colon 8.89% | U251 CNS 2.18% | PC-3 prostate -38.6% | SK-MEL-5 melanoma -80.6% | UACC-62 melanoma -90.4% | LOX IMVI melanoma -49.2% | SK-MEL-28 melanoma -14.6%

OCCNC(=S)Nc1ccc(-c2nc(N3C[C@H]4CC[C@@H](C3)O4)c3cccn3n2)cc1
active: DU-145 prostate 8.77% | MDA-MB-231 breast 4.21% | RXF 393 renal -31.4% | SF-268 CNS 9.25% | SF-295 CNS -34.3% | SF-539 CNS -12.2% | M14 melanoma 5.27% | SNB-75 CNS -30.4% | SNB-19 CNS 0.975% | U251 CNS 7.99% | PC-3 prostate 9.91% | SK-MEL-5 melanoma -34.8% | UACC-62 melanoma -36.5% | LOX IMVI melanoma 1.79% | SK-MEL-28 melanoma -5.35%
inactive: K-562 leukemia 19.1% | HCT-15 colon 13% | HT29 colon 20.1%

COc1ccc(CCCc2c3[n+](cc4c(OC)c(OC)ccc24)CCc2cc4c(cc2-3)OCO4)cc1
inactive: DU-145 prostate 79.3% | K-562 leukemia 57.8% | MALME-3M melanoma 94.4% | MDA-MB-231 breast 84.6% | SF-268 CNS 63% | SF-295 CNS 78.9% | SF-539 CNS 92.3% | M14 melanoma 85.1% | HCT-15 colon 102% | HT29 colon 47.2% | SNB-75 CNS 88.3% | SNB-19 CNS 60.4% | U251 CNS 40.8% | PC-3 prostate 58.2% | SK-MEL-5 melanoma 39% | UACC-62 melanoma 49.7% | LOX IMVI melanoma 57.8% | SK-MEL-28 melanoma 63.1%

CC(N)C(Cc1ccccc1)c1ccc(Cl)cc1 (stereo not given)
inactive: DU-145 prostate 110% | K-562 leukemia 87% | MALME-3M melanoma 103% | MDA-MB-231 breast 61.1% | SF-268 CNS 92.2% | SF-295 CNS 83.5% | SF-539 CNS 90.1% | M14 melanoma 82.6% | HCT-15 colon 101% | HT29 colon 76.8% | SNB-75 CNS 70.4% | SNB-19 CNS 92% | PC-3 prostate 68% | SK-MEL-5 melanoma 93.3% | UACC-62 melanoma 93.2% | LOX IMVI melanoma 90.1% | SK-MEL-28 melanoma 96.7%

CC(C)[C@@H](C)/C=C/[C@@H](C)[C@H]1CCC2=C3C=CC4=CC(=O)CC[C@]4(C)[C@H]3CC[C@@]21C
inactive: DU-145 prostate 105% | K-562 leukemia 92.6% | MALME-3M melanoma 110% | MDA-MB-231 breast 105% | SF-268 CNS 98.9% | SF-295 CNS 94.9% | SF-539 CNS 106% | M14 melanoma 98.6% | HCT-15 colon 99.7% | HT29 colon 74.3% | SNB-75 CNS 96.7% | SNB-19 CNS 100% | U251 CNS 88.7% | PC-3 prostate 62.8% | SK-MEL-5 melanoma 89.5% | UACC-62 melanoma 94.9% | LOX IMVI melanoma 101% | SK-MEL-28 melanoma 113%

CCCCN1CCCC[C@@H]1C(=O)N[C@H](C(=O)N(C)[C@H](CCc1nc(C(=O)N[C@@H](Cc2ccccc2)C[C@H](C)C(=O)OC)cs1)C(C)C)C(C)C
inactive: DU-145 prostate 92.9% | K-562 leukemia 22.9% | MALME-3M melanoma 45.1% | MDA-MB-231 breast 71.5% | SF-268 CNS 84.3% | SF-295 CNS 49.4% | SF-539 CNS 82.8% | M14 melanoma 49.9% | HCT-15 colon 59.4% | HT29 colon 68.9% | SNB-19 CNS 57.9% | U251 CNS 83.8% | PC-3 prostate 35% | SK-MEL-5 melanoma 53.5% | UACC-62 melanoma 43.6% | LOX IMVI melanoma 80% | SK-MEL-28 melanoma 76.4%

CC(=O)Oc1ccccc1C(=O)N=C1[Se]CCN1C(=O)c1ccccc1OC(C)=O
active: DU-145 prostate -44.2% | K-562 leukemia 8.83% | MDA-MB-231 breast -22.2% | RXF 393 renal -72.5% | SF-268 CNS -77.1% | SF-295 CNS -67.6% | SF-539 CNS -79.4% | M14 melanoma -57.7% | HCT-15 colon -36.1% | HT29 colon 0.805% | SNB-75 CNS -65.2% | SNB-19 CNS -48.8% | U251 CNS -63.6% | PC-3 prostate -49.7% | SK-MEL-5 melanoma -57.6% | UACC-62 melanoma -57.8% | LOX IMVI melanoma -49% | SK-MEL-28 melanoma -27.9%

O=C1CC(c2ccc3c(c2)OCO3)c2ncn(-c3ccc(Cl)cc3)c2N1 (stereo not given)
active: SF-539 CNS 1.25% | M14 melanoma -2.01%
inactive: DU-145 prostate 18.3% | K-562 leukemia 14.3% | MALME-3M melanoma 62.6% | MDA-MB-231 breast 44.3% | SF-268 CNS 44.4% | SF-295 CNS 70.8% | HCT-15 colon 24.2% | HT29 colon 10.9% | SNB-75 CNS 30.1% | SNB-19 CNS 47.8% | U251 CNS 21.9% | PC-3 prostate 45.1% | SK-MEL-5 melanoma 24.8% | UACC-62 melanoma 34.4% | LOX IMVI melanoma 51.7% | SK-MEL-28 melanoma 55.4%

COc1cc(C(=O)NNC(=O)c2ccc(NC(=O)CCl)cc2)cc(OC)c1OC
inactive: DU-145 prostate 91% | K-562 leukemia 53.7% | MDA-MB-231 breast 51.1% | RXF 393 renal 92.9% | SF-268 CNS 76.8% | SF-295 CNS 93.7% | SF-539 CNS 91.5% | M14 melanoma 82.6% | HCT-15 colon 86.4% | HT29 colon 60.5% | SNB-75 CNS 87.4% | SNB-19 CNS 88.9% | U251 CNS 11.1% | PC-3 prostate 66.1% | SK-MEL-5 melanoma 77.9% | UACC-62 melanoma 66.9% | LOX IMVI melanoma 28.9%

COC(=O)CC[C@@H](C)[C@H]1CC[C@H]2C3CC[C@@H]4C[C@@H]5CC[C@]4(C)[C@@]3(O5)[C@H](Br)[C@@H](Br)[C@]12C (stereo not given in full)
inactive: DU-145 prostate 101% | K-562 leukemia 78.2% | MALME-3M melanoma 103% | MDA-MB-231 breast 99.4% | SF-268 CNS 91.2% | SF-295 CNS 99.3% | SF-539 CNS 103% | M14 melanoma 90.6% | HCT-15 colon 97.3% | HT29 colon 81.6% | SNB-19 CNS 106% | U251 CNS 88.6% | PC-3 prostate 77.9% | SK-MEL-5 melanoma 99.3% | UACC-62 melanoma 86.3% | LOX IMVI melanoma 97.1% | SK-MEL-28 melanoma 105%

CCC1(/C=N/NC(N)=S)NC(=O)NC1=O (stereo not given)
inactive: DU-145 prostate 112% | K-562 leukemia 109% | MALME-3M melanoma 107% | MDA-MB-231 breast 102% | SF-268 CNS 106% | SF-295 CNS 107% | SF-539 CNS 109% | M14 melanoma 103% | HCT-15 colon 107% | HT29 colon 94.9% | SNB-19 CNS 109% | U251 CNS 86.8% | PC-3 prostate 85.1% | SK-MEL-5 melanoma 102% | UACC-62 melanoma 104% | LOX IMVI melanoma 102%

COc1ccc2c(CCC(c3ccccc3)c3ccccc3)c3[n+](cc2c1OC)CCc1cc2c(cc1-3)OCO2
inactive: DU-145 prostate 18.5% | SF-268 CNS 19.8% | SF-539 CNS 13.6% | HCT-15 colon 47.1% | SNB-75 CNS 37.1% | SNB-19 CNS 20.6%
active: K-562 leukemia 6.12% | MALME-3M melanoma -7.17% | MDA-MB-231 breast -28.7% | SF-295 CNS -15.8% | M14 melanoma 2.51% | HT29 colon 6.26% | PC-3 prostate -39.8% | SK-MEL-5 melanoma -99.6% | UACC-62 melanoma -43.5% | LOX IMVI melanoma -58.5% | SK-MEL-28 melanoma 3.87%

O=C1/C(=C\c2cccc(OCCCCCOc3ccc(Cl)cc3)c2)N=C2SCCCN12
inactive: DU-145 prostate 84% | K-562 leukemia 41.7% | MDA-MB-231 breast 54.2% | RXF 393 renal 71.2% | SF-268 CNS 81.3% | SF-295 CNS 43% | SF-539 CNS 77.4% | M14 melanoma 44.5% | HCT-15 colon 57.7% | HT29 colon 67.4% | SNB-75 CNS 71.3% | SNB-19 CNS 75% | U251 CNS 74.1% | PC-3 prostate 28.8% | UACC-62 melanoma 56.6% | LOX IMVI melanoma 67.1% | SK-MEL-28 melanoma 58.7%
active: SK-MEL-5 melanoma -6.82%

N#Cc1c(NC(=O)c2cccs2)[n+]([O-])c2ccc(F)cc2[n+]1[O-]
inactive: DU-145 prostate 103% | K-562 leukemia 91.3% | MALME-3M melanoma 92.4% | MDA-MB-231 breast 87.2% | SF-268 CNS 101% | SF-295 CNS 100% | SF-539 CNS 98.1% | M14 melanoma 101% | HCT-15 colon 74.6% | HT29 colon 97.6% | SNB-75 CNS 81.1% | SNB-19 CNS 98% | U251 CNS 93.2% | PC-3 prostate 77.3% | UACC-62 melanoma 83.2% | LOX IMVI melanoma 89.9% | SK-MEL-28 melanoma 112%
active: SK-MEL-5 melanoma 2.84%
